# Sampled rows, rich in hits. Any-hit rate of the full collection: about 2.4%.
# D2 ag-1 = HTS Assay for Allosteric Agonists of the Human D2 Dopamine Receptor: Primary Screen for Agonists; 0.53% of 340,000 active; activation, % at 2 µM; D(2) dopamine receptor (Homo sapiens), P14416; HEK293 T-REx D2 cells, calcium flux agonist mode;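 active means activation over 3 SD above normal in the single-dose calcium agonist read, cut at about 30% in these data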
#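 Calcium-flux readout, 1 cycle/sec over 180 s following compound pin transfer, in inducible HEK293 Trex D2 cells (force-coupled); dopamine controls included. Positive calcium responses during this window marked compounds as potential agonists.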
# D2 antag = HTS Assay for Allosteric Antagonists of the Human D2 Dopamine Receptor: Primary Screen for Antagonists | HEK293 TREx D2 cells, calcium flux, dopamine EC80 | 2% of 340,000 active | D(2) dopamine receptor (Homo sapiens), P14416 | inhibition, % at 10 µM; in the data active means inhibition above about 30%; inactive means below that, where a call was filed
#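 Measurement of antagonist activity uses fluorescent calcium dye in inducible HEK293 T-REx D2 cells: 10 s baseline, compound addition with 180 s read, EC80 dopamine addition with a further 180 s read.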
# D2 PAM-1 = Beta-Arrestin HTS for Positive Allosteric Modulators of the Human D2 Dopamine Receptor: Potentiators. 0.23% of 360,000 active. potentiation, % (no concentration beside the values). DiscoveRx D2 beta-arrestin cells, luminescence, 90 min; 100% = 57 uM dopamine signal. D(2) dopamine receptor (Homo sapiens), P14416; in the data active means potentiation above about 50%; inconclusive means mostly about 30% to 49%
#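 D2 cells co-treated with compound plus 50 nM dopamine (EC20) for 90 min at 37 deg C to detect potentiation. Beta-arrestin recruitment was read as enzyme-fragment luminescence after 1 h at ambient temperature. Full response was set by 57 uM dopamine.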
# D2 PAM-2 = HTS Assay for Positive Allosteric Modulators of the Human D2 Dopamine Receptor: Primary Screen for Potentiators. D(2) dopamine receptor (Homo sapiens), P14416. HEK293 T-REx D2, calcium flux, EC20 dopamine potentiation. potentiation, % at 10 µM. 0.34% of 340,000 active;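 active means potentiation over 3 SD above the plate norm, cut at about 30% in these data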
#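 Cells plated with tetracycline inducer and held overnight at 30 C; calcium dye loaded 30–90 min at room temperature; baseline taken, compound added and read 180 s; EC20 dopamine then added and read 180 s.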
# D2 ag-2 = Beta-Arrestin HTS for Positive Allosteric Modulators of the Human D2 Dopamine Receptor: Agonists; DiscoveRx PathHunter D2 beta-arrestin, luminescence, 90 min; 100% = 57 uM dopamine signal; activation, % (concentration not given with the values); 0.084% of 360,000 active; in the data active means activation above about 40%; inconclusive means between about 15% and that limit
#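 Agonist mode: compounds alone added to overnight-plated D2 PathHunter cells for 90 min at 37 C, with 57 uM final dopamine (EC100) defining full response. Beta-arrestin recruitment detected by chemiluminescent reagent, read after 1 h at ambient temperature.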
# D3 ag = qHTS of D3 Dopamine Receptor Agonist: D3 Dopamine Receptor B-arrestin Agonist Confirmatory Assay. shares compounds with D2 ag-1. DiscoveRx D3 beta-arrestin cells, luminescence, 90 min. Potency, µM (doses to about 76.9 µM), usual class: activators. 4% of 2,300 active. AID 720506, 2013; further: nearly all actives have a fitted effect of over 70% in size
# Target sequence (P35462 whole entry, looked up): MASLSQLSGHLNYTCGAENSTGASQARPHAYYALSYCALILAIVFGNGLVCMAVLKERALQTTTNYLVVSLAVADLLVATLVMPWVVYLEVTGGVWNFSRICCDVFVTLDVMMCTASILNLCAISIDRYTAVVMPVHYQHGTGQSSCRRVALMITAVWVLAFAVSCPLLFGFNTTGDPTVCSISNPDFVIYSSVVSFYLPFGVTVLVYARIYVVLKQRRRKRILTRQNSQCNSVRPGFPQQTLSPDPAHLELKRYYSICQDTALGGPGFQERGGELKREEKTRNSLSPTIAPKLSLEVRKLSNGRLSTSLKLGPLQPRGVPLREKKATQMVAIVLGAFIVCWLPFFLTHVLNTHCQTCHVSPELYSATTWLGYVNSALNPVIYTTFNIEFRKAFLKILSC
# D2 ag-3 = qHTS of D3 Dopamine Receptor Agonist: D2 Dopamine Receptor B-arrestin Agonist Counterscreen; shares compounds with D2 ag-1; DiscoveRx PathHunter D2 beta-arrestin, luminescence, 90 min; response scale: percent relative to full dopamine signal; Potency, µM (top dose mostly 76.9 µM), actives largely listed as activators; 5.9% of 2,300 active; further: nearly all actives have a fitted effect of over 70% in size
# A number is an active result; i = inactive; ? = inconclusive; nt = no result given. Unless noted, the call rests on the fitted dose curve; in most records, active means well fitted activation curve with a large enough effect; inconclusive means small, poorly fitted or top-dose-only effect; inactive means flat fitted curve, though single readings scatter.
SMILES,D2 ag-1,D2 antag,D2 PAM-1,D2 PAM-2,D2 ag-2,D3 ag,D2 ag-3
COCCN1C(=O)c2oc3ccc(C)cc3c(=O)c2C12C(=O)N(C)c1ccccc12 (stereo not given),i,nt,nt,i,nt,nt,nt
COC(=O)Cc1ccc(NC(=S)N2CCN(c3cccc(O)c3)CC2)cc1,44,i,i,i,i,28µM,?
CC1COc2ccccc2N1C(=O)c1ccccc1Cl (stereo not given),41,i,i,i,?,i,i
CN(C)c1ccc(/C=N/N(CCO)C2=NS(=O)(=O)c3ccccc32)cc1,i,i,i,i,i,i,i
O=C(NCCCN1CCN(c2ccccc2F)CC1)Nc1ccc(F)cc1,76,81,i,i,i,i,?
CCCCNC(=O)N1CCc2ccccc2C1,i,i,i,i,i,nt,nt
CCOC(=O)C1CCN(CC(=O)Nc2c(C(=O)OC)[nH]c3cccc(C)c23)CC1,i,i,i,i,i,i,i
COC(=O)C(C)Sc1ccc2nnc(CCNS(=O)(=O)c3ccc(C)cc3)n2n1 (stereo not given),i,i,i,i,i,nt,nt
COc1ccc(NS(=O)(=O)c2ccc(C)c(C(=O)NC3CCN(Cc4ccccc4)CC3)c2)cc1,i,i,i,i,i,nt,nt
Cn1nnnc1SCCNCc1ccc(OCc2ccc(Cl)cc2)cc1,i,nt,nt,i,nt,nt,nt
COc1ccccc1N1CCN(C(=O)CCc2c(C)nn(-c3ccc(N4CCCC4)nn3)c2C)CC1,i,nt,nt,i,nt,nt,nt
CCCC(=O)Nc1nc(C(=O)OCC)cs1,i,i,i,i,i,nt,nt
CN(CC(=O)Nc1ccc(C#N)cc1)Cc1ccc(Cl)c(Cl)c1,i,i,i,i,i,nt,nt
CCCN1Cc2cccc(C(=O)Nc3cc(Cl)ccc3C)c2C1=O,i,nt,nt,i,nt,nt,nt
O=c1c2cc([N+](=O)[O-])ccc2nc(CN2CCN(c3ccccn3)CC2)n1-c1ccccc1F,i,i,i,i,i,i,i
CC(=O)N1CCc2cc(S(=O)(=O)NCCCN3CCN(Cc4ccccc4)CC3)ccc21,42.1,43.8,i,i,i,i,i
Clc1ccc(CN2CCN(c3ncccn3)CC2)cc1Cl,80,77,i,i,65,?,14µM
Cc1cc(C(=O)O)ccc1N/C=C1\CCCC(C)C1=O (stereo not given),i,i,i,i,i,nt,nt
CC(C)Sc1ncnc2c1oc1ccccc12,i,i,i,i,i,i,i
CCOc1cc(CN2CCN(c3ncccn3)CC2)ccc1OC,77.6,77.3,i,i,?,i,?
Cc1cc(C(=O)N2CCN(S(=O)(=O)c3ccccc3C#N)CC2)c(C)o1,i,i,i,i,i,nt,nt
CCN(CCCC(=O)c1ccc(F)cc1)CCc1ccccc1,82.9,101.6,i,i,i,?,i
Cc1ccc(C)c(NC(=S)N2CCN(c3ccccn3)CC2)c1,i,i,i,i,i,i,i
Cc1ccc(-c2csc(=Nc3ccccc3)n2Cc2ccc3c(c2)OCO3)cc1,i,nt,nt,i,nt,nt,nt
CCN(CC)C(=O)c1sc2c(c1C)c(=O)n(-c1ccc(C)c(C)c1)c(=O)n2CC(=O)Nc1ccc(OC)cc1OC,i,nt,nt,i,nt,nt,nt

# Screens from PubChem.
